Assay outcomes from PubChem BioAssay.
BRCA1 expr up: BRCA1 expression activation; MCF7-BRCA1-FFLuc reporter, luminescence, 48 h; response scale: scaled: vehicle 0%, 10 µM genistein 100%; Potency, µM (highest dose often 46.1 µM), without a hit: at the top dose activation, hits mostly activators; actives 1.1% (n = 380,000); further: potency means the concentration at half of the fitted maximal effect; nearly all actives have a fitted effect of over 80% in size
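Cells: MCF7-BRCA1-FFLuc, 2000/well. Exposure: 48 h, 37 °C, 5% CO2. Read: luminescence, 15 min post-substrate. Controls: genistein 10 microM (maximal activation), DMSO (neutral).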
PINK1 modulator: PINK1 expression modulation. actives 0.2% (n = 410,000). Potency, µM (top dose mostly 76.6 µM), without a hit: at the top dose activation (PINK1 increase), hits mostly activators. PINK1 immunofluorescence, high-content cytometry, 24 h; active means well fitted activation curve with a large enough effect; inconclusive means small, poorly fitted or top-dose-only effect; cell line not stated here; further: potency means the concentration at half of the fitted maximal effect; % of control where 0% means no effect; nearly all actives have a fitted effect of over 65% in size
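Readout is PINK1 immunofluorescence, quantified alongside mitochondrial, cell and nuclear markers by laser-scanning microplate cytometry. Cells from a stable line were exposed to compound titrations (5 concentrations) for 24 hours, with CCCP controls.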
TCR act: activates T cell receptor signaling; AID 504894; primary human leukocytes, anti-CD3, IL-2 HTRF, 48 h; Potency, µM (doses to about 9.22 µM), inactives show at the highest dose activation of IL-2 secretion, usual class: activators; 330,000 tested, under 10 active; further: % of control where 0% means no effect
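Activity was scored as IL-2 release from primary human leukocytes given only a TCR signal (a-CD3 beads) plus compound for 48 hr. Detection used a two-antibody HTRF format read at 665nm.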
Akt phos inh: Akt phosphorylation inhibition | Neuro2A IGF-stimulated pAkt S473 HTRF, 20 min; stronger effect = lower value | activity change, % for hits at 50 µM | actives 0.32% (n = 360,000) | AID 651550; in the data active means activity change below about -80%; inconclusive means mostly about -51% to -80%; further: on the % scale 0 is the no-effect control and ±100 the full control effect
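Neuro2A cells in DMEM with 0.5% FBS, overnight at 37 deg C, given compound at single 50 µM final, then IGF (6 nM final) for 20 min at 37 deg C. Lysed; phospho-Akt Ser473 by HTRF after 24 h, 665/615 ratio.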
Active calls of the source: *; [ ] = dose if it differs, or a comment. Hits are enriched below; roughly 1.5% of the tested compounds scored in any of these assays. Unless noted, the call rests on the fitted dose curve; in most records, active means well fitted curve in the direction sought with a large enough effect; inconclusive means small, poorly fitted or top-dose-only effect, or another doubt; inactive means no such curve, though single readings can be large; an effect the other way counts as inactive or inconclusive.

`CCN(CC)S(=O)(=O)c1cccc(-c2nnc(SCc3nnc(-c4ccccc4)o3)n2C)c1` gave BRCA1 expr up -12%, PINK1 modulator 1%, TCR act -2% and Akt phos inh -99%*.
For CCCn1nnc(NC(=O)c2ccc(Cl)cc2Cl)n1 the results were BRCA1 expr up 2.5µM*, PINK1 modulator 2%, TCR act 5% and Akt phos inh inactive.
`CN1CCN(c2ccc(NC(=S)NC(=O)/C=C/c3ccco3)cc2)CC1` gave BRCA1 expr up 4.5µM*, PINK1 modulator 5%, TCR act 8% and Akt phos inh inactive.
Screening Cc1ccc(OCc2cc(C(=O)N(C)CCc3ccccn3)no2)cc1C returned BRCA1 expr up 8.9µM*, PINK1 modulator 2%, TCR act -5% and Akt phos inh inactive.
Screening O=C(Nc1cc(Cl)ccc1O)c1cc(-c2ccco2)on1 returned BRCA1 expr up 6.3µM*, PINK1 modulator 2%, TCR act -1% and Akt phos inh inactive.
Screening c1ccc2oc(NC3=NCN(C4CCCCC4)CN3)nc2c1 returned BRCA1 expr up 2.8µM*, PINK1 modulator 13%, TCR act -2% and Akt phos inh inactive.
CC(C)c1nc2sc3c(NCc4ccccc4)ncnc3c2c2c1COC(C)(C)C2 was read as BRCA1 expr up -4%, PINK1 modulator 5%, TCR act 0% and Akt phos inh inconclusive.
For O=C1CC(N2CCN(c3ccc(F)cc3)CC2)C(=O)N1Cc1cccs1 (centres undefined) the results were BRCA1 expr up -11%, PINK1 modulator 0%, TCR act 0% and Akt phos inh inactive.
For Fc1ccccc1CSc1nnc(-c2ccccc2)o1 the results were BRCA1 expr up 4µM*, PINK1 modulator -1%, TCR act 2% and Akt phos inh inactive.
Screening O=C(NCCCN1CCOCC1)c1sc2ccccc2c1Cl returned BRCA1 expr up 11µM*, PINK1 modulator -1%, TCR act 6% and Akt phos inh inactive.
For O=S(=O)(CCc1nc2ccccc2o1)c1ccc(Cl)c(Cl)c1 the results were BRCA1 expr up -1%, PINK1 modulator -1%, TCR act -5% and Akt phos inh inactive.
Screening CC(=O)COc1ccc(-c2csnn2)cc1 returned BRCA1 expr up 82%, PINK1 modulator 0%, TCR act 12% and Akt phos inh inactive.
O=C(Nc1cccc(Cl)c1)C1C2CCC3C(CCC21)C3(Cl)Cl (centres undefined) was read as BRCA1 expr up -56%, PINK1 modulator 22µM*, TCR act -9%[46.1 µM] and Akt phos inh inactive.
COc1cccc(N(CC(=O)NC(C)c2ccccc2)S(C)(=O)=O)c1 (centres undefined) was read as BRCA1 expr up 0%, PINK1 modulator -3%, TCR act -2% and Akt phos inh -119%*.
For Cc1c(C(=O)N2CCN(C)CC2)sc2ncnc(NCC3(c4ccccc4)CCOCC3)c12 the results were PINK1 modulator 0%.
`c1ccc(OCc2nc(-c3cccs3)no2)cc1` gave BRCA1 expr up 11µM*, PINK1 modulator 14%[38.3 µM] and Akt phos inh inactive.
`Cc1cc(Br)ccc1OCc1nnc(-c2ccccc2)o1` gave BRCA1 expr up 13µM*, PINK1 modulator 3%, TCR act 3% and Akt phos inh inactive.
Screening c1ccc(CCc2nnc3n2CCN(Cc2ccc4ccccc4n2)CC3)cc1 returned PINK1 modulator 2%.
For COc1ccc(/C=C(\C)C(=O)NO)cc1 the results were BRCA1 expr up 6% and PINK1 modulator 1%.
`COC(=O)c1ccccc1NC(=O)c1sc(Cl)nc1C` gave BRCA1 expr up -33%, PINK1 modulator 0%, TCR act -2% and Akt phos inh inactive.
O=C(Nc1ccccc1)c1ccc(-c2ccccc2C(F)(F)F)o1 was read as BRCA1 expr up 5%, PINK1 modulator inconclusive, TCR act -5% and Akt phos inh inactive.
`Cc1ccc(C(=O)OCC(=O)N2CCCCCC2)c(O)c1` gave BRCA1 expr up 13µM*, PINK1 modulator 1%, TCR act -1% and Akt phos inh inactive.
COC(=O)c1c(C)[nH]c(C(=O)OCc2ccc(F)cc2)c1C was read as BRCA1 expr up 4.5µM*, PINK1 modulator 14%, TCR act 0% and Akt phos inh inactive.
For CCOC(=O)CN(C)C(=O)c1cnn(-c2ncc3c(n2)-c2ccccc2CCC3)c1C the results were PINK1 modulator -1%.
O=C(COC(=O)c1cccnc1SCC(=O)NCc1ccccc1)NCc1ccccc1 was read as BRCA1 expr up -64%, PINK1 modulator 3%, TCR act 4% and Akt phos inh -89%*.
For COCCn1c(C)cc(C(=O)COC(=O)c2cncc(Br)c2)c1C the results were BRCA1 expr up inconclusive, PINK1 modulator 0%, TCR act -1%[46.1 µM] and Akt phos inh inactive.
CCOC(=O)N1CCN(S(=O)(=O)c2ccc(OCC)c(C)c2)CC1 was read as BRCA1 expr up -31%, PINK1 modulator 1%, TCR act 17% and Akt phos inh inactive.
For Cc1ccc(-c2nc(-c3ccncc3)no2)cc1C the results were BRCA1 expr up inconclusive, PINK1 modulator -2%, TCR act -1% and Akt phos inh inactive.
Screening CC(C)(C)n1cnc2cc(NCc3cccs3)ccc21 returned BRCA1 expr up 16%, PINK1 modulator 1%, TCR act 2% and Akt phos inh inactive.
For O=C(CSc1nnc(C2CCCCC2)o1)Nc1ccccc1Cl the results were BRCA1 expr up 10µM*, PINK1 modulator 5%, TCR act -4% and Akt phos inh inactive.
`N#Cc1c(NC(=O)c2ccccc2Cl)n(Cc2ccccc2)c2nc3ccccc3nc12` gave BRCA1 expr up -90%, PINK1 modulator inconclusive, TCR act -3%[46.1 µM] and Akt phos inh inactive.
For CCc1ccc(-c2csc(NC(=O)Oc3ccccc3)n2)cc1 the results were BRCA1 expr up 7.9µM*, PINK1 modulator 1%, TCR act -6%[46.1 µM] and Akt phos inh inactive.
`CC1SCC(NC(=O)c2cccc(Cl)c2)CS1` (centres undefined) gave BRCA1 expr up 0%, PINK1 modulator 2%, TCR act -4% and Akt phos inh inactive.
For Cc1ccc(SCCC(=O)N2CCC(C(N)=O)CC2)cc1 the results were BRCA1 expr up 24%, PINK1 modulator 1%, TCR act 1% and Akt phos inh inactive.
Screening Cc1ccc(OCc2cc(C(=O)NCCn3cccn3)no2)cc1C returned BRCA1 expr up 29%, PINK1 modulator 0%, TCR act 7% and Akt phos inh inactive.
For COc1ccc(C(=O)Nc2ccc(N3CCN(C)CC3)cc2)cc1OC the results were BRCA1 expr up 2µM*, PINK1 modulator 0%, TCR act 6% and Akt phos inh inactive.
Screening CS(=O)(=O)N1CCN(Cc2cc3nc(-c4cccc5[nH]ncc45)nc(N4CCOCC4)c3s2)CC1 returned BRCA1 expr up -70%[92.2 µM] and PINK1 modulator 1%[153 µM].
For Cn1ccc(C(=O)NCC2CCC3(CCN(Cc4ccc(F)cc4F)CC3)O2)n1 (centres undefined) the results were PINK1 modulator 0%.
`COc1cccc(C=Nc2ccccc2C(=O)Nc2nccs2)c1OC` gave BRCA1 expr up inconclusive, PINK1 modulator -3%, TCR act 1% and Akt phos inh inactive.
O=C(O)CN(c1ccccc1)C1SC(=O)NC1=O (centres undefined) was read as BRCA1 expr up -18%, PINK1 modulator -2%, TCR act 0% and Akt phos inh inactive.
O=C(NCCN1Cc2ccccc2OC(c2ccsc2)C1)c1cncs1 (centres undefined) was read as PINK1 modulator -1%.
